Results reported in PubChem BioAssay.
The source made the active and inactive calls.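 The calls were made as follows, unless noted: active = fluorescence slope higher than the sample average by over 3 SD (cut at about -0.22 in these data, passing the limit was not always enough); inactive = the rest.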

Key:
[1] = inhibitors of TNFa-induced NFkB p65 translocation, primary screen, imaging, HUVEC, MLSMR starter and 10KST1 sets (AID 438;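 active = inhibition above 20% together with a positive visual image hit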;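 also: compound added about 3h40 before a 20 min TNFalpha stimulation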;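 as to inhibition: signal is the nuclear over cytoplasmic p65 intensity ratio per well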); details: HUVEC TNFa-induced p65 nuclear translocation; cell count: measured here: nuclei count (cytotoxicity indicator), at 2.08 µM; inhibition: at 2 µM, stronger effect = higher value, 0% TNFa-plus-vehicle, 100% no-TNFa wells
[2] = inhibitors of mutant huntingtin aggregation, primary screen, imaging, exon1htt(103Q)mCFP cells, high-content imaging (AID 483;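 active = visual image review flags a hit and inhibition of aggregation exceeds 20%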;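 also: compound exposure lasted 3 days before fixation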;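 as to nuclei count: percent of the per-plate median nuclei count of sample wells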); details: exon1htt(103Q)mCFP cell line, aggregate imaging, at 2 µM; inhibition of aggregation: stronger effect = higher value; nuclei count: measured here: cell count, toxicity
[3] = inhibitors of E-selectin induction by TNFa, primary screen, imaging, HUVEC, immunofluorescence, MLSMR starter and 10KST1 sets (AID 487;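 active = visually confirmed hit in the image check and inhibition above 20%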;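 as to inhibition: signal is fraction of cell area covered by stained E-selectin grains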;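 as to nuclei count: 100% = median nuclei count of all wells on the same plate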); details: HUVEC TNFalpha-induced E-selectin immunofluorescence imaging, at 2 µM; inhibition: stronger effect = higher value; nuclei count: measured here: cell number, toxicity
[4] = molecular target: Voltage-gated potassium channel subunit beta-2 (Rattus norvegicus) (UniProt P62483); assay: KvBeta enzyme negative modulators, primary screen, biochemical, NADPH fluorescence (AID 622); details: recombinant KvBeta, 4-cyanobenzaldehyde reduction, at 10 µM, stronger effect = higher value;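 also: slope of raw intensity against log time taken from 70 to 1610 s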
[5] = molecular target: Voltage-gated potassium channel subunit beta-2 (Rattus norvegicus) (UniProt P62483); assay: KvBeta positive modulators, primary screen, biochemical, NADPH fluorescence (AID 623;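 active = NADPH fluorescence slope more negative than the mean of all samples by about 3 SD, 99.7% confidence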;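 also: fluorescence intensity change per second fitted from 20 to 320 s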); details: Recombinant KvBeta, NADPH fluorescence decrease slope, 10 min; at 10 µM; stronger effect = lower value
[6] = molecular target: Alpha-2C adrenergic receptor (Homo sapiens) (UniProt P18825); assay: modulators of alpha2C/GIRK thallium flux, primary screen, cell-based, HEK293 alpha2C/GIRK1/2 (AID 624;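 active = fluorescence slope after compound addition differing from the mean of all screened samples at 99.7% confidence, in either direction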;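 also: slope of fluorescence ratio to pre-addition baseline per second over 15 to 24 s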); details: thallium flux BTC fluorescence, at 10 µM, actives lie on both sides
[7] = inhibitors of Sendai virus-induced IRF3 signaling, primary screen, TLR/RLR signaling modifier project, cell-based, Sendai virus stimulus, luciferase, 10K MLSCN set (AID 602276;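 active = inhibition at or above 50% at 10 µM; inactive = inhibition below 50%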;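 also: firefly luciferase from ISG56 promoter only with Renilla not read in this screen; 0% = Sendai virus plus DMSO and 100% = medium plus DMSO without virus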); details: HEK293 RL24 IRF3 luciferase reporter, at 10 µM, stronger effect = higher value
[8] = inhibitors of poly I:C-induced TLR3 signaling, primary screen, cell-based, poly I:C stimulus, luciferase, 10K MLSCN set (AID 602277;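 active = inhibition of the reporter signal at or above 50%; inactive = inhibition below 50%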); details: HEK293-TLR3 RL24 IRF3 luciferase reporter, at 10 µM, stronger effect = higher value

Chain of Alpha-2C adrenergic receptor (Homo sapiens) (P18825 whole entry, looked up): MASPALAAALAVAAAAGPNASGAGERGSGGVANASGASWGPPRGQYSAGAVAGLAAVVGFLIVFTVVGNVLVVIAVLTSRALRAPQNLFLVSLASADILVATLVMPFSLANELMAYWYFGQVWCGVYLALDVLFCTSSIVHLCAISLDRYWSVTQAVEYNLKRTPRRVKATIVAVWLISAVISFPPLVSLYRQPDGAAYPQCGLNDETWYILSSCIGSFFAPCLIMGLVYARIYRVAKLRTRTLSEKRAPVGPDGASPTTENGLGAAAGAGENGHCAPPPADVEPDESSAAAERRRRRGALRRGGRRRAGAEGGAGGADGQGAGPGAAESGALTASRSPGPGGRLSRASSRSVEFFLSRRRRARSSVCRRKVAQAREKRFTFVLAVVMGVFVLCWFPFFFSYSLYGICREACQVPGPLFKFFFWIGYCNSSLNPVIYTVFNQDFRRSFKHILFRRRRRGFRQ
Chain of Voltage-gated potassium channel subunit beta-2 (Rattus norvegicus) (P62483 whole entry, looked up): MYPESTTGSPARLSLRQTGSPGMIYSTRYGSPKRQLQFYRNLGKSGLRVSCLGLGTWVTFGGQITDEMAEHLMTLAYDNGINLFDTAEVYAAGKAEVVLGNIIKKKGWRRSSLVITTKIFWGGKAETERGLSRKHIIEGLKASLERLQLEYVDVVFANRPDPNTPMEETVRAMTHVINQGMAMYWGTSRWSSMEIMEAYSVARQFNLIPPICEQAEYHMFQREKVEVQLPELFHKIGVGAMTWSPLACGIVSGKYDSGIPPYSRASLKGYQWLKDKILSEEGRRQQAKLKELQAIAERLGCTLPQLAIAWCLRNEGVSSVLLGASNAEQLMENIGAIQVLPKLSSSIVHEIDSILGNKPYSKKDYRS

SMILES | cell count [1] | inhibition [1] | inhibition of aggregation [2] | nuclei count [2] | inhibition [3] | nuclei count [3] | fluorescence slope [4] | NADPH fluorescence slope [5] | slope [6] | inhibition [7] | inhibition [8]
O=C(COc1ccccc1)N1CCN(C(=O)c2cccc(F)c2)CC1 | 725 | 1% (inactive) | -0.2% (inactive) | 111% | 7.6% (inactive) | 97.2% | -0.447 (inactive) | -3.8e-05 (inactive) | 0.00634 (inactive) | 8.19% (inactive) | 29.6% (inactive)
CN(C1CCCCC1)S(=O)(=O)c1ccc(S(=O)(=O)N2CCN(CCC#N)CC2)cc1 | 698 | 0% (inactive) | 28.2% (inactive) | 124% | -53.2% (inactive) | 107% | -0.527 (inactive) | -3.3e-06 (inactive) | 0.00618 (inactive) | 3.23% (inactive) | 15.8% (inactive)
CC1CCCCN1CCNS(=O)(=O)c1ccc2c(c1)oc(=O)n2C (centres undefined) | 248 | 0.3% (inactive) | 4.6% (inactive) | 89.3% | 18.9% (inactive) | 88.9% | -0.424 (inactive) | -6.8e-05 (inactive) | 0.00417 (inactive) | 15.8% (inactive) | 18.5% (inactive)
Cc1ccc(NC(=O)C2CCCN(S(=O)(=O)c3cnc[nH]3)C2)c(Br)c1 (centres undefined) | 601 | 10.1% (inactive) | -33.6% (inactive) | 82.3% | 12.8% (inactive) | 108% | -0.543 (inactive) | -6.4e-05 (inactive) | 0.00566 (inactive) | 3.4% (inactive) | -7.13% (inactive)
CCOC(=O)c1cc2c(=O)n3ccccc3nc2n(CC2CCCO2)c1=NC(C)=O (centres undefined) | 617 | 3.1% (inactive) | 18.5% (inactive) | 86.7% | 22.2% (inactive) | 100% | -0.441 (inactive) | -1.3e-05 (inactive) | 0.00574 (inactive) | 9.86% (inactive) | 10.8% (inactive)
Cc1ccc(SCC(=O)NCCN2C(=O)CSC2=O)c(C)c1 | 323 | 22.6% (inactive) | -4.2% (inactive) | 93.3% | -98.3% (inactive) | 115% | -0.422 (inactive) | -2.5e-05 (inactive) | 0.00367 (inactive) | 0.863% (inactive) | 35.6% (inactive)
Clc1ccc(C2=Nn3c(nnc3-c3n[nH]c4c3CCC4)SC2)cc1Cl | 434 | 3% (inactive) | 1.5% (inactive) | 101% | 19.9% (inactive) | 95.9% | -0.498 (inactive) | 1.2e-05 (inactive) | 0.00652 (inactive) | 29.6% (inactive) | 33% (inactive)
Cc1nc2cc(Cl)ccc2n1CCO | 404 | 6.1% (inactive) | -6.3% (inactive) | 104% | 15.4% (inactive) | 115% | -0.565 (inactive) | -1.6e-05 (inactive) | 0.00492 (inactive) | 17% (inactive) | 21.6% (inactive)
Cc1ccc(S(=O)(=O)N2CCN(S(=O)(=O)N(C)C)CC2)cc1 | 362 | 4.3% (inactive) | -29.3% (inactive) | 101% | 8.9% (inactive) | 111% | -0.518 (inactive) | -1.8e-06 (inactive) | 0.00563 (inactive) | 12.1% (inactive) | 15.4% (inactive)
COc1cc2c(cc1OC)CN(CC(=O)Nc1cccc(C)c1)CC2 | 384 | 3.5% (inactive) | -6.2% (inactive) | 98.6% | -74.2% (inactive) | 102% | -0.495 (inactive) | -1.8e-05 (inactive) | 0.00456 (inactive) | 7.7% (inactive) | 9.94% (inactive)
CCOC(=O)c1ccc(S(=O)(=O)NC2CCCCCCC2)n1C | 583 | -1% (inactive) | 3% (inactive) | 95.7% | -42.2% (inactive) | 123% | -0.614 (inactive) | 5e-06 (inactive) | 0.00591 (inactive) | 17.3% (inactive) | 23.7% (inactive)
O=C(O)C1CCCN(S(=O)(=O)c2ccc(Cl)s2)C1 (centres undefined) | 609 | -7.1% (inactive) | 13.3% (inactive) | 88.8% | -43.3% (inactive) | 116% | -0.558 (inactive) | -2.9e-05 (inactive) | 0.00655 (inactive) | 10.1% (inactive) | 33.8% (inactive)
COc1ccc(C2CC(c3cccs3)n3nc(N)nc3N2)cc1 (centres undefined) | 619 | -6.3% (inactive) | 7.8% (inactive) | 122% | -38.1% (inactive) | 118% | -0.533 (inactive) | -1.5e-05 (inactive) | 0.00849 (inactive) | -3.14% (inactive) | -18.2% (inactive)
CCOC(=O)CSc1nnc([C@H](CC(C)C)NC(=O)OC(C)(C)C)o1 | 696 | 6.5% (inactive) | 23.3% (inactive) | 81.4% | 13.7% (inactive) | 104% | -0.501 (inactive) | -1.8e-05 (inactive) | 0.0048 (inactive) | 13.5% (inactive) | 14.4% (inactive)
COc1ccc(OC)c(S(=O)(=O)N2CCC(C(=O)NCc3ccccc3OC)CC2)c1 | 782 | -2.1% (inactive) | -13.8% (inactive) | 107% | -74.6% (inactive) | 133% | -0.517 (inactive) | -1.4e-05 (inactive) | 0.00487 (inactive) | 4.82% (inactive) | 13.9% (inactive)
CC(C)=CCCC(C)CN(C)CCc1ccccn1 (centres undefined) | 281 | -2.1% (inactive) | 27.8% (inactive) | 92.8% | -75.4% (inactive) | 108% | -0.448 (inactive) | -0.000147 (inactive) | 0.00676 (inactive) | -1.84% (inactive) | 20.8% (inactive)
CSc1cccc(NC(=O)C2CCN(S(=O)(=O)c3ccc(F)cc3)CC2)c1 | 376 | -0.2% (inactive) | 10.8% (inactive) | 104% | -69.1% (inactive) | 115% | -0.353 (inactive) | 5.7e-05 (inactive) | 0.00752 (inactive) | 16.9% (inactive) | 39.3% (inactive)
CCOC(=O)C(C)(C)Sc1nc2c(cnn2-c2ccc(C)cc2)c(=O)[nH]1 | 387 | -1.6% (inactive) | -13.4% (inactive) | 106% | -44.8% (inactive) | 106% | -0.626 (inactive) | -2.5e-05 (inactive) | 0.00578 (inactive) | 9.78% (inactive) | 34% (inactive)
C=CCSc1nc2sc(C)c(C)c2c(=O)[nH]1 | 589 | 1.4% (inactive) | 10.2% (inactive) | 111% | 3.2% (inactive) | 107% | -0.563 (inactive) | -9.3e-06 (inactive) | 0.00785 (inactive) | -11.3% (inactive) | -3.55% (inactive)
